Screening results (PubChem)
The list is not random: actives were taken first. Their share in the collection is about 6.8%.
PINK1 expr mod – modulators of PINK1 expression | PINK1 immunofluorescence, high-content cytometry, 24 h | Potency, µM (doses to about 76.6 µM), for the others: at the highest dose activation (PINK1 increase), actives largely listed as activators | 410,000 tested, 0.2% active; active = well fitted activation curve with a large enough effect; inconclusive = small, poorly fitted or top-dose-only effect; cell line not stated here; note: % of control where 0% means no effect; nearly all actives have a fitted effect of over 65% in size
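Cells are seeded, rested 12 hours, then given compound at five concentrations or DMSO for 24 hours. After fixation, blocking and antibody staining, PINK1 amount and mitochondrial localization are scored; CCCP serves as control.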
KB-V1 MDR tox – kills drug-selected multidrug resistant KB-V1 cells; 400,000 tested, 3.4% active; Potency, µM (titrated, usually from 46.1 µM), usual class: cytotoxic; KB-V1 MDR cells viability, CellTiter-Glo, 72 h; AID 1347076; note: % is set by controls: 0 for no effect and ±100 for the full control effect; nearly all actives have a fitted effect of over 60% in size
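Luminescent ATP read-out (CellTiter-Glo, 10 min) measures survival of drug-selected KB-V1 MDR cells after 72 h, 37 degrees C compound exposure. Medium: phenol-red-free DMEM, 10% FBS. Values from fitted concentration-response curves.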
SW480 rereplic – inducers of DNA re-replication in SW480 colon cancer cells. SW480 DNA re-replication, Hoechst DNA content imaging, 48 h. 340,000 tested, 1.8% active. Potency, µM (top dose mostly 46.1 µM), for the others: top-dose re-replication activation, actives largely listed as activators. AID 624297; note: % of control where 0% means no effect; nearly all actives have a fitted effect of over 55% in size
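Per well, 250 cells were exposed to pinned compound for 48 hr. Nuclear DNA was visualised with Hoechst (40 min, 37 C) and total object intensity recorded by fluorescence scanning.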
MCF10A rereplic – DNA re-replication induction in MCF 10a cells. MCF 10A DNA re-replication, Hoechst nuclear intensity, 48 h. Potency, µM (top dose mostly 46.1 µM), for the others: top-dose activity, positive = re-replication, actives largely listed as activators. 350,000 tested, 2.9% active. AID 624296; note: % of control where 0% means no effect; nearly all actives have a fitted effect of over 50% in size
PTAP TSG101 blk – blocks PTAP/TSG101 interaction to inhibit HIV-1 budding; Fluorescence polarization, FITC-PTAP peptide / Tsg101 binding; 340,000 tested, under 10 active; Potency, µM (top dose mostly 115 µM), for inactives: top-dose activity change, negative = inhibition, most hits filed as inhibitors; active = well fitted inhibition curve with a large enough effect in the main read-out, with a control signal flat, not every such curve was filed as active; inconclusive = small, poorly fitted or top-dose-only effect, or effect the other way, or a change in a side signal; inactive = no such curve, though single readings can be large or run the other way; note: % of control where 0% means no effect
Target sequence (Q99816 whole entry, looked up): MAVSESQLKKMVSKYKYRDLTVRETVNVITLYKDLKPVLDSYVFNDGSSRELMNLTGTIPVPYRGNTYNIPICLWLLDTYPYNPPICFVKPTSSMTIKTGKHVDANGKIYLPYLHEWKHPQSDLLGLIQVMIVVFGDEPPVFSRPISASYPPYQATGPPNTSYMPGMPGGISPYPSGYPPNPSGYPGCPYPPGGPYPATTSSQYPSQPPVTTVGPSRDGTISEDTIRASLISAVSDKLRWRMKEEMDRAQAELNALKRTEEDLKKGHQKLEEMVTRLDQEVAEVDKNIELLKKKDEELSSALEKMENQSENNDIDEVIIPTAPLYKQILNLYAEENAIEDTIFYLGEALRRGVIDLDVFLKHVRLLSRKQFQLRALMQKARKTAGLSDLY
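FP read-out: FITC-PTAP peptide, 50 nM final, binding Tsg101 binding domain, 10 uM final; 20 min, r.t.; 10 mM HEPES pH 7.5, 0.15 M NaCl, 0.01% Tween 20, 3 mM EDTA, 0.1 mM TCEP.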
KB-3-1 cytotox – KB-3-1 parental cell cytotoxicity. 400,000 tested, 1.4% active. Potency, µM (highest dose often 46.1 µM), usual class: cytotoxic. AID 1347075. KB-3-1 viability, CellTiter-Glo ATP luminescence, 72 h; note: % is set by controls: 0 for no effect and ±100 for the full control effect; nearly all actives have a fitted effect of over 60% in size
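Luminescent ATP read-out (CellTiter-Glo) measures survival of drug-naive KB-3-1 cells after 72 h compound exposure at 37 °C. Titration series was screened from lowest to highest concentration, with DMSO vehicle plates as background controls.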
* marks the source's active call; other numbers are inactive results; i = inactive; u = inconclusive; x = no result shown; ! = not confirmed by another sample; [ ] = dose if it differs, or a comment. Unless noted, calls come from the whole dose curve; as a rule, active = well fitted curve in the direction sought with a large enough effect; inconclusive = small, poorly fitted or top-dose-only effect, or another doubt; inactive = no such curve, though single readings can be large; an effect the other way counts as inactive or inconclusive. Potency is the fitted concentration of half-maximal effect.

SMILES	PINK1 expr mod	KB-V1 MDR tox	SW480 rereplic	MCF10A rereplic	PTAP TSG101 blk	KB-3-1 cytotox
COc1cc(N2CCCC2)c(OC)cc1/C=C(/C#N)c1cccc(F)c1	17%	16µM*	8%	10%	1%	u
Cc1ccc(-c2nc3cccnc3s2)cc1NS(=O)(=O)c1ccc2c(c1)OCCO2	4%	u	u	u	-2%	i
CCOC(=O)c1c(NC(=O)c2cc(-c3ccc(Cl)s3)nc3ccccc23)sc(C(N)=O)c1C	6%	i	-7%	u	2%	u
CCOc1cccc(/C=N/Nc2ccc(S(=O)(=O)N(CC)CC)cn2)c1O	2%	u	u	5.2µM*	-2%	i
COc1ccc(-c2sc3ccccc3c2/C=C/c2ccncc2)cc1	5%	i	1%	7.3µM*	x	u
CCN(C(=O)c1c(C)oc2ncnc(N3CCCCC3)c12)c1cc(C)ccc1C	0%	i	x	x	x	i
Cc1cccc(N2CCN(C(=O)C3CCN(S(=O)(=O)c4cn(C)cn4)CC3)CC2)c1C	1%	x	x	x	x	x
COc1ccc(CNc2nc(-c3cccc(C#N)c3)nc3ccccc23)c(OC)c1	6%	x	x	x	x	x
COC(=O)CNC(=O)COC(=O)/C=C/c1ccccc1[N+](=O)[O-]	2%	i	-41%	5.8µM*	-4%	i
Cc1cccn2c(=O)c3cc(C(=O)NCC4CCCO4)c(=N)n(CCc4ccccc4)c3nc12 (stereo not drawn)	1%	i	u	26%	-1%	i
CCn1c(-c2ccccc2O)n[nH]c1=S	20%[38.3 µM]	i	9%	1%	-1%	i
c1ccc2nc3c(cc2c1)CCCCC3	2%	i	18µM*	u	-1%	i
N#Cc1cc2c(=O)n3ccccc3nc2n(CCCn2ccnc2)c1=N	0%	i	15µM*	9.2µM*	0%	i
O=C(CN1CCCCC1)N1CCN(c2ccccc2)CC1	1%	i	10%	1%	0%	i
COc1ccc(OC)c2c(/C=C/c3c[nH]c4ccccc34)ccnc12	x	u	x	x	x	4.1µM*
Cc1ccsc1/C=C1/SC(=O)N(CC(=O)N2CCOCC2)C1=O	0%	i	3%	-3%	0%	i
CC(=O)c1ccc(NC(=O)C(C)O/N=C(\N)c2ccccc2)cc1 (stereo not drawn)	0%	23µM*	-3%	0%	-3%	i
CCc1cc(-c2nnn(CCC3COCCO3)c2CC)cc(CC)c1-c1cn(Cc2ccc3ccccc3c2)nn1 (stereo not drawn)	-2%	5.8µM*	x	x	x	u
NS(=O)(=O)c1ccc(N=Nc2nc3[nH]cnc(=S)c3[nH]2)cc1	1%	1.2µM*	x	x	x	1.2µM*
CCCNS(=O)(=O)c1ccc(CCC(=O)Nc2cc(Cl)ccc2Oc2ccccc2)cc1	1%	8.2µM*	5%	8.2µM*	-1%	i
Fc1ccc(C2CC(c3cccs3)=NN2C(=S)Nc2ccccc2)cc1 (stereo not drawn)	-1%	21µM*	-114%	5%	-1%	i
O=C(COc1cccc2c1CCN(Cc1ccc(Br)cc1)C2=O)N1CCOCC1	2%	4.1µM*	-2%	17%	-1%	u
CCCNC(=S)N1CCC(C(=O)c2ccc(Cl)cc2)CC1	4%	i	7.3µM*	0%	-5%	i
COc1cccc(Cn2c(=O)c(-c3cn(C)c4ccccc34)nc3cnc(OC)nc32)c1	0%	x	x	x	x	x
Cc1c(Cl)c([N+](=O)[O-])nn1CCCC(=O)Nc1cccc(Cl)c1	-1%	18µM*	-5%	5%	-3%	u
CCc1ccc(-c2nc(CSCC(=O)NCCCN3CCCC3=O)c(C)o2)cc1	-2%[38.3 µM]	16µM*	-4%	18%	0%	i
Cc1ccc(S(=O)(=O)NCCC(=O)Nc2nnc(C3CC3)s2)cc1C	-2%	i	-4%	2%	0%	i
CN(C)c1ccc(/C=C/c2ccc3ncccc3c2)cc1	1%	i	x	x	x	i
